Laboratory results as given in PubChem BioAssay (NCATS).
For part of these data: Potency and affinity values are given separately. The source made the active and inactive calls. The rule behind the calls is not given here. Peptide text beside a SMILES is read from it.

Legend:
[1] = Ebola virus entry assay, green fluorescence channel
[2] = Ebola virus entry assay, blue channel fluorescence
[3] = Ebola virus entry assay, ratio channel
[4] = Ebola virus entry assay, green channel fluorescence
[5] = Ebola virus entry assay, reporter ratio channel; Channel type: primary
[6] = Ebola virus entry assay, blue channel (ratio component)

Measured: efficacy
Throughout, for efficacy: 0% is about no effect.

O=c1[nH]c2cc(C(F)(F)F)c(N3CCOCC3)cc2n(CP(=O)(O)O)c1=O
inactive: [1] -34.7% | [2] | [3] | [4] | [5] | [6]

Cc1nnc(C(=O)NC(C)(C)c2nc(C(=O)NCc3ccc(F)cc3)c(O)c(=O)n2C)o1
inactive: [1] -16.5% | [2] | [3] | [4] | [5] | [6]

NC(N)=NCCC[C@H](N)C(=O)O
inactive: [1] -16.3% | [2] | [3] | [4] | [5] | [6]

CC[N+]1(CC)CCC(=C(c2ccccc2)c2ccccc2)C1C (centres undefined)
inactive: [1] 13% | [2] | [3] | [4] | [5] | [6]

C#CCN(C)Cc1ccccc1
inactive: [1] -14.7% | [2] | [3] | [4] | [5] | [6]

Nc1c(CC(=O)O)cccc1C(=O)c1ccc(Br)cc1
inactive: [1] 18.5% | [2] | [3] | [4] | [5] | [6]

CC(=O)Oc1c(C)c(C)c2c(c1C)CC[C@@](C)(CCC[C@H](C)CCC[C@H](C)CCCC(C)C)O2
inactive: [1] -9.77% | [2] | [3] | [4] | [5] | [6]

CC(C)NC(=O)c1ccc(C=O)cc1
inactive: [1] 10.7% | [2] | [3] | [4] | [5] | [6]

C=C1C[C@H]2[C@@H]3C=C(C)C4=CC(=O)CC[C@]4(C)[C@H]3CC[C@]2(C)[C@@]1(OC(C)=O)C(C)=O
inactive: [1] -35.6% | [2] | [3] | [4] | [5] | [6]

CCOC(=O)C(=O)c1csc(NC=O)n1
inactive: [1] -15.8% | [2] | [3] | [4] | [5] | [6]

C(=C\c1ccccc1)/CN1CCN(C(c2ccccc2)c2ccccc2)CC1
inactive: [1] 12.5% | [2] | [3] | [4] | [5] | [6]

Nc1ccn(C2CO[C@H](CO)O2)c(=O)n1 (some centres undefined)
inactive: [1] -24% | [2] | [3] | [4] | [5] | [6]

C[C@H](N)[C@H](O)c1cccc(O)c1
inactive: [1] -10.3% | [2] | [3] | [4] | [5] | [6]

NS(=O)(=O)c1cc2c(cc1Cl)NCNS2(=O)=O
inactive: [1] 14.8% | [2] | [3] | [4] | [5] | [6]

C=CCSCC1Nc2cc(Cl)c(S(N)(=O)=O)cc2S(=O)(=O)N1 (centres undefined)
inactive: [1] -29.5% | [2] | [3] | [4] | [5] | [6]

O=C(Nc1ccc(C(=O)O)c(O)c1)c1ccccc1
inactive: [1] -10.4% | [2] | [3] | [4] | [5] | [6]

OC1C(O)C(O)C(O)C(O)C1O (centres undefined)
inactive: [1] 12.1% | [2] | [3] | [4] | [5] | [6]

CC(=O)Oc1ccc(C2(c3ccc(OC(C)=O)cc3)C(=O)Nc3ccccc32)cc1
inactive: [1] -16% | [2] | [3] | [4] | [5] | [6]

CC(=O)Oc1ccc(C2(c3ccc(OC(C)=O)cc3)Oc3ccccc3NC2=O)cc1
inactive: [1] -26.7% | [2] | [3] | [4] | [5] | [6]

C#C[C@]1(O)CC[C@H]2[C@@H]3CCC4=CC(=O)CC[C@@H]4[C@H]3CC[C@@]21C
inactive: [1] -11.7% | [2] | [3] | [4] | [5] | [6]

COCc1c(C(C)C)nc(C(C)C)c(/C=C/[C@@H](O)C[C@@H](O)CC(=O)O)c1-c1ccc(F)cc1
inactive: [1] 9.5% | [2] | [3] | [4] | [5] | [6]

Oc1cccc2[nH]ccc12
inactive: [1] 14.5% | [2] | [3] | [4] | [5] | [6]

CNc1c2c(nn1C)CCCC2
inactive: [1] -13.1% | [2] | [3] | [4] | [5] | [6]

O=C(Oc1cccc2cccnc12)c1ccccc1
inactive: [1] -27.7% | [2] | [3] | [4] | [5] | [6]

CC(=O)N[C@@H](CO)C(=O)N[C@@H](CC(=O)O)C(=O)N[C@@H](CCCCN)C(=O)N1CCC[C@H]1C(=O)O (Ac-SDKP-OH)
inactive: [1] 17.5% | [2] | [3] | [4] | [5] | [6]

CC1CC(=O)NN=C1c1ccc(NCC(C)(C)NCC(O)COc2cc(Cl)ccc2C#N)cc1 (centres undefined)
inactive: [1] 42.4% | [2] | [3] | [4] | [5] | [6]

C#C[C@]1(OC(C)=O)CC[C@H]2[C@@H]3CCC4=C[C@@H](OC(C)=O)CC[C@@H]4[C@H]3CC[C@@]21C
inactive: [1] -36.9% | [2] | [3] | [4] | [5] | [6]

c1ccc(CC2=NCCN2)cc1
inactive: [1] -17.9% | [2] | [3] | [4] | [5] | [6]

CCOC(=O)N1CCC(n2c(=O)[nH]c3cc(Cl)ccc32)CC1
inactive: [1] 43.9% | [2] | [3] | [4] | [5] | [6]

COCCOC(=O)C1=C(C)NC(C)=C(C(=O)OC/C=C/c2ccccc2)C1c1cccc([N+](=O)[O-])c1 (centres undefined)
inactive: [1] 17.5% | [2] | [3] | [4] | [5] | [6]

O=C(O)COC(=O)Cc1ccccc1Nc1c(Cl)cccc1Cl
inactive: [1] 31.8% | [2] | [3] | [4] | [5] | [6]

OC[C@H]1O[C@@H](O[C@@H]2[C@@H](CO)O[C@](O)(CO)[C@H]2O)[C@H](O)[C@@H](O)[C@H]1O
inactive: [1] -16.4% | [2] | [3] | [4] | [5] | [6]

O=c1[nH]c(=O)n([C@H]2C[C@H](O)[C@@H](CO)O2)cc1C(F)(F)F
inactive: [1] 18.2% | [2] | [3] | [4] | [5] | [6]

CCCCCC(N)=O
inactive: [1] 10.6% | [2] | [3] | [4] | [5] | [6]
